# Assay results reported in PubChem BioAssay AID743386 (Vanderbilt Specialized Chemistry Center, 2014).
# Target: Metabotropic glutamate receptor 7 (Rattus norvegicus) (UniProt P35400)
# Test: glutamate curve shift by mGlu7 potentiators, cell-based, rat, GIRK per title (AID 743386)
# Conditions: rat mGlu7/Ga15, glutamate CRC shift, calcium; glutamate EC50 left shift; at 10 µM; stronger effect = higher value
# Sequence of Metabotropic glutamate receptor 7 (Rattus norvegicus) (P35400 whole entry, looked up): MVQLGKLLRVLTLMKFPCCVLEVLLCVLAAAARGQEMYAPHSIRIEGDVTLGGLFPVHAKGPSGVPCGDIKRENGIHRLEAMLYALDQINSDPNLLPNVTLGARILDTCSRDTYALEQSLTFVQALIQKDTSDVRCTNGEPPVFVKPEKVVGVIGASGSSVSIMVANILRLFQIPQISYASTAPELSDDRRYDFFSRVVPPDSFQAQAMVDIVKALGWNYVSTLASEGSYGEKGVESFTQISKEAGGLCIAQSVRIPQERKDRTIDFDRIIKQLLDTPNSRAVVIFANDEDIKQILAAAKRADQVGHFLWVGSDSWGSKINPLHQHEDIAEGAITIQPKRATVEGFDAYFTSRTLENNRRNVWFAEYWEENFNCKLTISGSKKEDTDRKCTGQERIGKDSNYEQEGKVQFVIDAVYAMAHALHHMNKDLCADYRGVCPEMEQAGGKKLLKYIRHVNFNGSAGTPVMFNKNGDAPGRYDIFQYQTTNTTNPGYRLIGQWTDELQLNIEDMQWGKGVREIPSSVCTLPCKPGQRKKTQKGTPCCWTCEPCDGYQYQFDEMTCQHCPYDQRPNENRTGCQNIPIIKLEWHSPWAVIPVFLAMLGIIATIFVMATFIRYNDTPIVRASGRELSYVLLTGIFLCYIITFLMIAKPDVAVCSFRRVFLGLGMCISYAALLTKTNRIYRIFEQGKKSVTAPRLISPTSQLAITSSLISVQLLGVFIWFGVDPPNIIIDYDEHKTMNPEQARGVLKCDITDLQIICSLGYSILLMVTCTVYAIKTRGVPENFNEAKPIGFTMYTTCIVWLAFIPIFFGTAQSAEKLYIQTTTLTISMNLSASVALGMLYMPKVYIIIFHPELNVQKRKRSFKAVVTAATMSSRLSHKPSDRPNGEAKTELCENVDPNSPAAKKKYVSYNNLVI
structure (smiles),measurement,value
COC(=O)c1ccc(-n2c(C)cc(C(=O)CSc3ccc(NC(C)=O)cc3)c2C)cc1,fold shift,4.91
